Test results taken from PubChem BioAssay AID624287 (National Center for Advancing Translational Sciences (NCATS), 2012).
The whole screen tested about 340,000 compounds, of which about 420 (0.12%) were called active. Where a call stands in place of a potency, no number is given. About 10% were inconclusive and are not listed. Only a selection was taken, and actives are over-represented in it overall. A number with no mark means an inactive call. Calls come from the whole dose curve; as a rule, active = well fitted activation curve with a large enough effect; inconclusive = small, poorly fitted or top-dose-only effect, or another doubt; inactive = no such curve, though single readings can be large or run the other way; cell line not stated here.

test: qHTS for Agonist of gsp, the Etiologic Mutation Responsible for Fibrous Dysplasia/McCune-Albright Syndrome: qHTS; details: gsp mutant cells, cAMP HTRF, 30 min; series mostly up to 76.9 µM; note: nearly all actives have a fitted effect of over 60% in size;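 for activation (cAMP increase): phosphodiesterase inhibitor Ro 20-1724 added with compounds to block cAMP breakdown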
Procedure, shortened: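 Cells stably selected in G418 were plated at 2000/well, grown 16-24 hr, then given compounds in DMSO with the PDE inhibitor […] (300 uM solution added) for 30 min at 37C; cAMP was read by HTRF.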
Potency is the fitted concentration of half-maximal effect.

SMILES | Potency | activation (cAMP increase)
CCCCN(C(C)=O)c1ccc2c(c1)C1CC2CCN1Cc1ccccc1 (stereo not drawn) | inactive | 
N#CCCC(C#N)(c1cccnc1)N1CCOCC1 (stereo not drawn) | inactive | 
Cc1ccc(S(=O)(=O)/N=C2\C=C(NS(=O)(=O)c3ccc(C)cc3)C(=O)c3ccccc32)cc1 | inactive | 
C[C@H]1CN([C@@H](C)CO)C(=O)c2cc(-c3ccccc3F)cnc2O[C@H]1CN(C)C(=O)C1CCOCC1 | inactive | 
CCN1C(=O)[C@H]2[C@@H](c3ccccc3)N[C@]3(CCCN(Cc4ccc(C)cc4)C3=O)[C@H]2C1=O | inactive | 
Cc1cccn2c(=O)c3cc(C#N)c(=NC(=O)c4cccnc4)n(CC4CCCO4)c3nc12 (stereo not drawn) | inactive | 
CCN(Cc1ccncc1)C(=S)Nc1ccccc1C | inactive | 
COc1ccc(C(=O)Nc2cccc(NC(=O)c3ccc(OC)cc3OC)n2)c(OC)c1 | 15.8 µM (active) | 
COc1cccc(/C=C2\SC(=S)N(CCCC(=O)N3CCOCC3)C2=O)c1 | inactive | 
Cc1ccccc1-c1ccc2c(c1)O[C@@H](CN(C)Cc1ccc(C(=O)O)cc1)[C@@H](C)CN([C@H](C)CO)S2(=O)=O | inactive | 
CCN(CC)C(=O)C1=C(C)N(Cc2ccc(C(C)(C)C)cc2)C(=O)C(CC(=O)NCc2cccc3ccccc23)C1 (stereo not drawn) | inactive | 
COc1ccc(S(=O)(=O)N2CCN(CC(=O)N3CCNC3=O)CC2)cc1OC | inactive | 
COc1ccc(CN2C(=O)C(CC(=O)NCCN3CCOCC3)CC(C(=O)N(C(C)C)C(C)C)=C2C)cc1 (stereo not drawn) | inactive | 
CCOC(=O)C(=Cc1ccccc1)C(=O)c1ccccc1 | inactive | 
CCc1noc(C)c1C(=O)OCC(=O)c1ccc(NC(=O)CC(C)C)cc1 | inactive | 
O=C(COC(=O)/C=C/c1ccc(Cl)cc1)NC1CCS(=O)(=O)C1 (stereo not drawn) | inactive | 
CC1=C(C(=O)N2CCOCC2)CC(CC(=O)NCC2CCCCC2)C(=O)N1Cc1ccc(F)cc1 (stereo not drawn) | inactive | 

SMILES | Potency | activation (cAMP increase)
CC1CC(NC(=S)N(C)C)CC(C)(C)C1 (stereo not drawn) | inactive | 
CCCCCCN1C[C@@H](O)[C@H](n2cc(COC(=O)c3ccccc3)nn2)C[C@@H]1c1ccc(Cl)cc1 | inactive | 
COc1cccc(-n2cc(C(=O)O)c3ccccc3c2=O)c1 | inactive | 
O=C(NN=Cc1ccc2c(c1)CCC2)c1ccccc1O | inactive | 
COC(=O)C(C)Sc1ccc2nnc(-c3cccc(F)c3)n2n1 (stereo not drawn) | 10 µM (active) | 
CCN(CC)C(=O)C1=C(C)N(Cc2ccc(OC)cc2)C(=O)C(CC(=O)NCCCCc2ccccc2)C1 (stereo not drawn) | inactive | 
COc1ccc(-c2cnc3c(c2)C(=O)N([C@H](C)CO)C[C@@H](C)[C@H](CN(C)Cc2ccccc2)O3)cc1 | inactive | 
CCOc1ccc(-c2nnc3ccc(SC)nn23)cc1 | inactive | 
COc1cc2nnn(-c3ccncc3)c2cc1OC | inactive | 
c1ccc(Cn2nnc3c(NCC4CC4)ncnc32)cc1 | inactive | 
COCOCCn1cc(CN2CCS(=O)(=O)N(Cc3ccc(-c4ccccc4)cc3)C(CC(C)C)C2=O)nn1 (stereo not drawn) | inactive | 
C[C@@H]1CN([C@@H](C)CO)C(=O)c2cc(NS(C)(=O)=O)ccc2O[C@@H](C)CCCCO[C@H]1CN(C)C(=O)Nc1ccc2c(c1)OCO2 | inactive | 
Cc1ccc(S(=O)(=O)N2C[C@]3(O)C[C@@H]4C(=O)N(c5ccccc5)C(=O)[C@@H]4C[C@]3(OC(=O)NC3CC3)C2)cc1 | inactive | 
Cc1ccc(C(=O)N[C@H](C(=O)N2CCN(c3ncccn3)CC2)C(C)C)cc1 | inactive | 
CC(Sc1cccc[n+]1[O-])C(=O)Nc1cccc(S(=O)(=O)N2CCOCC2)c1 (stereo not drawn) |  | 27.2% [at 15.4 µM]
Cc1cccc(C(=O)NC2CCN(CC(=O)Nc3cccc(Cl)c3)CC2)c1 | inactive | 
